Molecules are shown by their SMILES. Where “and” joins values, the source holds several entries; their conditions need not be identical. Equal entries are not always repeated. About 83,000 compounds went through this panel and 20% of them were active in at least one assay; those are over-represented in the sample as a whole.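 Results are percent growth after 48 hours of single-concentration exposure. 100 means growth as in untreated cells, lower positive values show inhibition; negative values down to -100 show cell death.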 Values without a mark were called inactive. Calls of active or inactive are those of the source. Rule for the calls: active = growth percent below 10; inactive = the rest.

This assay has as its system MDA-MB-468 breast. The assay is described as follows: NCI-60 one-dose screen, 48 h (100 = growth as untreated, 0 = no growth, -100 = all killed). The settings on record: 10 µM unless noted.
As to `c1ccc2c(c1)Nc1cc3ccccc3cc1N2`, the growth was 40.3%. Under `C=CC(=O)N1CC=C(c2cc3c(N[C@H](C)c4ccccc4)ncnc3[nH]2)CC1` stands 33.3%; under `Nc1ncnc2c1ncn2C1OC(COP(=O)(O)O)C(O)C1O` (stereo unspecified), 102%. Under `CCOC(=O)C1=CC(=O)CC(C)(C)O1` stands 117% and 108%; under `c1ccc2cc(C[n+]3ccn(CCCCCCCCCCn4cc[n+](Cc5ccc6ccccc6c5)c4)c3)ccc2c1`, -28.3% (active). For `C=CC(=O)Nc1cccc(-c2nc(SC)nc(NCc3ccccc3)c2C#N)c1` the value was 52.1%; for `COc1cc2nnc3c4cccnc4[nH]c3c2cc1OC`, -69.9% (active); for `CC1(C)CC2=C3C=C[C@@H]4[C@@]5(C)CCC(=O)C(C)(C)[C@@H]5CC[C@@]4(C)[C@]3(C)CC[C@@]2(C(=O)O)CC1=O`, 74.2%. For `CNC(=O)c1cc(N2CCc3cc(NC(=O)Nc4ccc(Cl)c(C(F)(F)F)c4)ccc32)ccn1`, the growth was 57%. Under `CC(=O)c1cc(C(=O)c2ccc3c(c2)Sc2ccccc2N3)c2c(C)cccn12` stands 14%; under `N/C(=N\C(N)=N\c1nc2ccccc2s1)c1cccc(F)c1`, 92.9% [5 µM]; under `O=C(O)c1cn(C2CC2)c2cc(N3CCN(C(=O)CN4C(=O)CSC4=O)CC3)c(F)cc2c1=O`, 96.4%. Under `CCCCCC(/C=N\NC(=S)N/N=C/C(=C/c1ccccc1)CCCCC)=C\c1ccccc1` stands 47.4%; under `Cc1cccc(N2C(=O)/C(=C/C(Cl)=C/c3ccc([N+](=O)[O-])cc3)SC2=S)c1C`, 11.6%; under `C/C=C(/C)C(=O)OC1C=C(CO)C(=O)C(OC(=O)/C(C)=C\C)C1C(C)C` (stereo unspecified), -50.9% (active). Regarding `COC(c1ccccc1)(c1ccccc1)c1ccccc1`, the growth is 113%. In the case of `Cc1ccc(Nc2nnc(-c3ccc(Cl)cc3)o2)c(C)c1`, the growth was 75.4%.

For `CC/C(=C(\CC)c1ccc(OCCN(CC)CC)cc1)c1ccc(OCCN(CC)CC)cc1`, the growth is 0.372% (active). For `CCN1CCN(c2nc(NNC(=O)Cc3ccccc3)nc(N3CCN(C(c4ccccc4)c4ccccc4)CC3)n2)CC1`, the growth is 12.2%. For `O=c1c2cc(Br)cc(Br)c2nc(-c2ccc(Cl)cc2)n1/N=C/c1cccc(F)c1` the value was 62.6%; for `CCCCCC(=O)OCCC1CCCCC1`, 99%; for `O=C(Nc1ccc(F)cc1F)c1cc(F)ccc1O`, -0.731% (active).

For the compound `COc1cc(C(=O)c2cc(C(C)=O)c3cccc(C)n23)cc(OC)c1OC`, the growth was 15.4%.

As for `Cc1ccc(CC#N)cc1C`, the growth was 104%. Consider `Oc1[nH]c2ccccc2c1Nn1c(N=N/C=c2/ccc3c(c2)C=NN=3)n[nH]c1=S`, for which the growth was 107%. Under `Oc1ccc(/C=N/NC(=S)Nc2ccccc2)nc1` stands -37.7% (active).

These data come from PubChem BioAssay (NCI).
